Measurements taken from PubChem BioAssay (Tox21).
“And” between values parts separate entries of the source, which are not always exact repeats. Equal values may be shown once. Results filed as inconclusive are left out. Entries that show only a call come without a potency. Some structures have more than one record in an assay (separate samples or runs), and their calls can disagree. The source made the active and inactive calls. Calls come from the whole dose curve; as a rule, active = well fitted inhibition curve with a large enough effect in the repeat runs; inconclusive = weak or mixed curves; inactive = no such curve, though single readings can be large or run the other way.
Potency is the fitted concentration of half-maximal effect.

What follows are compounds tested against Cytochrome P450 2D6 (Homo sapiens) (UniProt P10635) (assay: Cytochrome P450 Family 2 Subfamily D Member 6 (CYP2D6) small molecule antagonists: luciferase reporter qHTS assay (AID 1671196; note: nearly all actives have a fitted effect of over 50% in size)). Conditions: P450-Glo CYP2D6 enzyme assay, luciferin luminescence, 1 h; series mostly up to 115 µM.
Sequence of Cytochrome P450 2D6 (Homo sapiens) (P10635 whole entry, looked up): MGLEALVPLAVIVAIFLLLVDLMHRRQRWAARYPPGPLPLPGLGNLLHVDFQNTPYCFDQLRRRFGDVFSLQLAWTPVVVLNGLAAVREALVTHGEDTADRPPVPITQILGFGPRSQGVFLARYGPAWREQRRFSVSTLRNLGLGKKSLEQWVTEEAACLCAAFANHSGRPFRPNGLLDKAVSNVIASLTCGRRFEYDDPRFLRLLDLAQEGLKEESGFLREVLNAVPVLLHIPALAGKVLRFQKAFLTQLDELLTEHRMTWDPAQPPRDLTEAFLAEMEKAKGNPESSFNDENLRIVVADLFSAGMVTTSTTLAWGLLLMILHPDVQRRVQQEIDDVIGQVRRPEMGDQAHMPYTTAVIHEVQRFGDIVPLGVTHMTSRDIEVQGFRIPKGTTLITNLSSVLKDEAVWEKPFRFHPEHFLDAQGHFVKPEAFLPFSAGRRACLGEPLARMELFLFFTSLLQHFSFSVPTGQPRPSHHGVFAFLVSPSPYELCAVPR
Excerpt: U.S. Tox21 Program National Center for Advancing Translational Sciences [NCATS] U.S. Environmental Protection Agency [EPA] National Institutes of Environmental Health Sciences [NIEHS] National Toxicology Program [NTP] U.S. Food and Drug Administration [FDA] Tox21 Assay Overview: Cytochrome P450 (CYP) enzymes are membrane-bound hemeproteins that play a key role in metabolism of drugs and xenobiotics. Evaluation of the effect of chemicals on CYP isozymes is useful to minimize the adverse drug reactions and toxicities in drug development process. Tox21 chemicals were tested for their effect on CYP enzyme activities by using P450-Glo (TM) screening systems (Promega Corporation, Madison, WI). These systems provide a luminescent method containing proluciferin substrates and are converted to luciferin products by CYP isozymes. The luciferin products formed are detected with a luciferin detection reagent, and the amount of light produced is proportional to CYP activity. P450-Glo (TM) CYP2D6 screening system (Catalog. No. V9890) was used to detect the compounds that interfere in CYP2D6 activity.
Tox21 Assay Protocol Summary: Two ul of enzyme-substrate mix was dispensed into medium binding white/solid 1536-well plates (Greiner Bio-One North America Inc., Monroe, NC) using a BioRaptr Flying Reagent Dispenser (FRD, Beckman Coulter, Brea, CA). […] The assay plates were incubated at room temperature for 10 min. Then 2 ul of NADPH regeneration solution was added to each well of the assay plates using an FRD and incubated at room temperature for 1 h. The reaction was stopped by adding 4 ul of detection reagent using an FRD and after 20 min incubation at room temperature the luminescence signal was measured using a ViewLux plate reader (Perkin Elmer, Shelton, CT). Data were expressed as relative luminescence units.
`CCC(C)(C)O` was tested, and the Potency was “inactive”. `CCC1(CC)C(=O)NC(=O)NC1=O` was tested, and the Potency was “inactive”. In the case of `C=C(C)C(=O)OCCCCOC(=O)C(=C)C`, the Potency is reported as “inactive”. For `C=CCSSCC=C`, the Potency was “inactive”. For `O=S(=O)(c1ccccc1)c1ccccc1`, the Potency was “inactive”. In the case of `C[C@H](N)[C@H](O)c1ccc(O)c(O)c1`, the Potency is reported as “inactive”. In the case of `Cc1ccccc1`, the Potency is reported as “inactive”. In the case of `Cc1nnc(-c2ccccc2)c(=O)n1N`, the Potency is reported as “inactive”. With `CCCCCCCCCCCCCCCl` the Potency was “inactive”. `C=C(Cl)Cl` was tested, and the Potency was “inactive”. With `CCOP(=O)(SC(C)CC)N1CCSC1=O` (stereo not given) the Potency was “inactive”. For `C=CCc1ccc(OC(=O)Cc2ccccc2)c(OC)c1`, the Potency was 35.6 µM (active). `OCCSSCCO` was tested, and the Potency was “inactive”. For `CCCCNC(=O)OCC#CI`, the Potency was 31.6 µM (active) and 35.6 µM (active). In the case of `CCCSP(=S)(OCC)Oc1ccc(SC)cc1` (stereo not given), the Potency is reported as 25.2 µM (active). `CN1CC[C@]23c4c5ccc(O)c4O[C@H]2[C@@H](O)CC[C@H]3[C@H]1C5` was tested, and the Potency was 44 µM (active). In the case of `C=CC(=O)OCC`, the Potency is reported as “inactive”. With `O=C(NC(=O)c1cc(F)c(F)cc1Cl)Nc1cc(F)ccc1N1CCC(C(=O)O)CC1` the Potency was “inactive”. With `CC1(C)CC(=O)CC(C)(C)N1[O]` the Potency was “inactive”. In the case of `COC(=O)C1(O)c2ccccc2-c2ccccc21`, the Potency is reported as “inactive”. In the case of `CCCCCCCCn1sccc1=O`, the Potency is reported as 11.3 µM (active). With `O=[N+]([O-])c1cc(Cl)c(Cl)cc1Cl` the Potency was “inactive”. With `CCCC[P+](CC)(CCCC)CCCC` (tested in a mixture with another compound) the Potency was 0.0716 µM (active). For `COCc1cnc(C2=NC(C)(C(C)C)C(=O)N2)c(C(=O)O)c1` (stereo not given), the Potency was “inactive”. With `CCOC(=O)c1cncn1C(C)c1ccccc1` (stereo not given) the Potency was “inactive”. For `COc1ccc(C(=O)c2c(C)n(CCN3CCOCC3)c3ccccc23)cc1`, the Potency was 15.5 µM (active). In the case of `OCCCl`, the Potency is reported as “inactive”. With `O=C(CCl)CCl` the Potency was “inactive”. In the case of `CN(C)c1ccc(N=O)cc1`, the Potency is reported as 17.9 µM (active) and 25.2 µM (active). With `CCN(C(C)=O)c1cccc(-c2ccnc3c(C#N)cnn23)c1` the Potency was “inactive”. `CCCC(C)(COC(N)=O)COC(=O)NC(C)C` (stereo not given) was tested, and the Potency was “inactive”. For `Cc1nc(N(C)C)nc(OC(=O)N(C)C)c1C`, the Potency was “inactive”. In the case of `C[C@H]1O[C@H](OC2[C@@H](O)[C@@H](O)C(O)[C@H](O)[C@H]2O)[C@@H](N)C[C@@H]1N=C(N)C(=O)O` (stereo not given in full), the Potency is reported as “inactive”. With `CC(C)[C@@H](C(=O)O[C@@H](C#N)c1cccc(Oc2ccccc2)c1)c1ccc(Cl)cc1` the Potency was 32.2 µM (active) and inactive. With `O=C(O)c1ccc(=O)[nH]c1` the Potency was “inactive”. For `C1CCNCC1`, the Potency was “inactive”. With `CC(Cc1ccccc1)NCc1ccccc1Cl` (stereo not given) the Potency was 0.174 µM (active). `CC(C)(C)c1ccc(CCOc2ncnc3ccccc23)cc1` was tested, and the Potency was 71 µM (active). `O=C(Cc1ccccc1)c1ccccc1` was tested, and the Potency was 22.4 µM (active). With `CC(C)C1(C)N=C(c2ncccc2C(=O)O)NC1=O` (stereo not given) the Potency was “inactive”.
